The campaign covered roughly 360,000 compounds. About 2,100 (0.58%) were called active. This is one part of a sample in which actives are shown more often than they occur. Cut-off read from the data, not from the text of the source: active = inhibition above about 36%; inactive = the rest.

Sequence of NEDD8-conjugating enzyme Ubc12 (Homo sapiens) + NEDD8-activating enzyme E1 regulatory subunit (Homo sapiens) (P61081 whole entry, looked up): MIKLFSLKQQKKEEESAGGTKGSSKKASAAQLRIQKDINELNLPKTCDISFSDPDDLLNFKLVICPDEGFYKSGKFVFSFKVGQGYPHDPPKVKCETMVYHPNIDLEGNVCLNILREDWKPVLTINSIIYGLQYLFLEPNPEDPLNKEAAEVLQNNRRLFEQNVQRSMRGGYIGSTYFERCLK
Sequence of NEDD8-conjugating enzyme Ubc12 (Homo sapiens) + NEDD8-activating enzyme E1 regulatory subunit (Homo sapiens) (Q13564 whole entry, looked up): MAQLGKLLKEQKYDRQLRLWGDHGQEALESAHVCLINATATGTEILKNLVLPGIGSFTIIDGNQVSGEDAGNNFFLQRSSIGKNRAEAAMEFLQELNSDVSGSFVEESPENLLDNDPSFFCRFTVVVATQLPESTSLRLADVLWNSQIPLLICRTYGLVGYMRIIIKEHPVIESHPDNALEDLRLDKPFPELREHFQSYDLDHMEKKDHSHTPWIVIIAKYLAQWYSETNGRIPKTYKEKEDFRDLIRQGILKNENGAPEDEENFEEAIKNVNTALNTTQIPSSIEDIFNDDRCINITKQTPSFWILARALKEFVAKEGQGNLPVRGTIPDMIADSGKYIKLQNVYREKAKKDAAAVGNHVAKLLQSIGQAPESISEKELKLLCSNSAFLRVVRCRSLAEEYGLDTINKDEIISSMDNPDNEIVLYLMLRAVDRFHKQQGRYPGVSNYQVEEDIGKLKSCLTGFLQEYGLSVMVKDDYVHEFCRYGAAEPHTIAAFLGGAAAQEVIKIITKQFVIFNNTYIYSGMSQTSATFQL

This experiment concerns the target NEDD8-conjugating enzyme Ubc12 (Homo sapiens) + NEDD8-activating enzyme E1 regulatory subunit (Homo sapiens) (UniProt P61081+Q13564). Nature of the experiment: NEDD8 transfer onto cullin, blockade – biochemical, TR-FRET, uHTS, NAE and Ubc12, primary screen (AID 651699). As to conditions: TR-FRET cullin neddylation, at 25 µM, active compounds read high.
In the case of `COc1cc2cc(C(=O)N/N=C/c3cccc(OC)c3OC)[nH]c2cc1OC`, the inhibition is 40.2% (active).

For the molecule `CCOc1cc(C(=O)Nc2c(C)ccc3nsnc23)cc(OCC)c1OCC`, the inhibition was 41.7% (active).

In the case of `CC(OC(=O)c1cc2ccccc2o1)C(=O)Nc1ccc(N2CCOCC2)cc1` (centres undefined), the inhibition is 2.93% (inactive).

On to `O=C(c1cc2ccccc2s1)N1CCN(c2ccccn2)CC1`, for which the inhibition was -7.27% (inactive).

As to `CC(C)(C)OC(=O)NNc1c2ccccc2nc2ccccc12`, the inhibition was 48% (active).

Consider `CC(C)NC(=S)Nc1cccc2cnccc12`, for which the inhibition is 0.89% (inactive).

For the molecule `O=C(CCc1nnc(Cc2ccc3c(c2)OCO3)o1)NCCc1ccccc1Cl`, the inhibition is -1.6% (inactive).

Regarding `COc1cccc(Nc2nnc(SCC(=O)N3CC(C)OC(C)C3)s2)c1` (centres undefined), the inhibition is -4.5% (inactive).

Consider `Oc1ccc(-c2[nH]ncc2-c2nc3ccccc3s2)c(O)c1`, for which the inhibition is -10.2% (inactive).

For `O=C1c2ccccc2C(c2nc3ccccc3[nH]2)N1c1ccccc1` (centres undefined), the inhibition was 4.84% (inactive).

`O=C(NC(=S)Nc1ccc(Cl)c(C(=O)O)c1)c1cncc(Br)c1`: the inhibition was -4.06% (inactive).

For `Cc1cc2cc(CN(Cc3cccs3)Cc3nnnn3CC3CCCO3)c(=O)[nH]c2cc1C` (centres undefined), the inhibition was 4.8% (inactive).

`CCOc1ccc2ccccc2c1/C=N/NC(=O)c1c(C)cc(C)[nH]c1=O`: the inhibition was -12.9% (inactive).

As to `CC1(C(=O)NS(=O)(=O)c2ccc(C#N)cc2)CCN1C(=O)CC1CCCC1` (centres undefined), the inhibition is -3.86% (inactive).

Turning to `CC(C(=O)NC1CCCCC1)N1C(=O)c2cccc3cccc1c23` (centres undefined), the inhibition was 39.6% (active).

For the molecule `NC(=O)Cn1cc(/C=N\NS(=O)(=O)c2ccccc2)c2ccccc21`, the inhibition was -17.8% (inactive).

For `C=CCn1c(COc2ccc(F)cc2)nnc1SCC(=O)Nc1cccc(S(N)(=O)=O)c1`, the inhibition was 5.06% (inactive).

On to `CC(=O)NNC(=O)c1csc(Cc2c(Cl)sc3ccc(Cl)cc23)n1`, for which the inhibition was 45.8% (active).

In the case of `CC(=O)c1ccc(Nc2nc(C(N)c3ccccc3)cs2)cc1` (centres undefined), the inhibition is 41.1% (active).

Regarding `O=C(Nc1ccc(-c2cscn2)cc1)C1CCCN(Cc2ccc(CO)o2)C1` (centres undefined), the inhibition is 5.08% (inactive).

On to `Cc1ccc(C)c(NC(=O)COC(=O)CSc2ccccc2)c1`, for which the inhibition was 4.31% (inactive).

Consider `Cc1nn2c(=O)cc(COC(=O)c3ccc(NC(=O)C(C)(C)C)cc3)nc2s1`, for which the inhibition is -2.19% (inactive).

On to `O=C(OCc1ccccc1)N1CCC2CC1c1cc(N3CCN(S(=O)(=O)c4cc(Cl)cc(Cl)c4)CC3)ccc12` (centres undefined), for which the inhibition is 19.3% (inactive).

Turning to `CCOC(=O)c1cn(CC)c2cc(F)c(F)cc2c1=O`, the inhibition is 6.4% (inactive).

`COc1ccc(OC)c(NC(=O)CSc2nc(N)c(-c3ccccc3)c(=O)[nH]2)c1`: the inhibition was 26.4% (inactive).

Take `NNC(=O)c1oc2nc(-c3ccccc3)cc(-c3ccco3)c2c1N`: the inhibition was 51.2% (active).

For the molecule `COc1ccc2c(c1)C(C)=CC(C)(C)N2C(=O)Nc1ccccc1`, the inhibition was 41.3% (active).

As for `CCOC(=O)c1cnc2nc(SCc3ccccc3Cl)[nH]n2c1=O`, the inhibition is 36.4% (active).

Regarding `COCc1ccc(C(=O)N2CCc3c([nH]c4ccccc34)C2c2ccccn2)s1` (centres undefined), the inhibition is -1.93% (inactive).

Consider `CC(Sc1ncnc2c1cnn2-c1ccccc1)C(=O)Nc1ccc(N2CCOCC2)cc1` (centres undefined), for which the inhibition is 3.26% (inactive).

Consider `COC(=O)c1ccc2c(c1)S(=O)(=O)NC(=NCCCN1CCOCC1)S2`, for which the inhibition was -10.1% (inactive).

Consider `COc1ccc2nc(C)cc(Nc3cccc(C(=O)O)c3)c2c1`, for which the inhibition was -12.3% (inactive).

As for `C=CCC(CC=C)(C(N)=O)c1ccccc1`, the inhibition was -5.36% (inactive).

Regarding `COc1cccc(/C=C/C(=O)OCC(=O)N2CCN(c3ccccc3)CC2)c1`, the inhibition is 31.1% (inactive).

Regarding `COCCNC(=O)c1ccc2nc(Cc3ccc(OC)c(OC)c3)oc2c1`, the inhibition was -5.61% (inactive).

In the case of `CCOC(=O)N1CCC(NC(=O)CN2C(=O)COc3ccc(C(C)(C)C)cc32)CC1`, the inhibition was -0.68% (inactive).

As to `CCOc1cc(C2C(C(=O)OC)=CN(C3CCCC3)C=C2C(=O)OC)cc(Br)c1O`, the inhibition was -306% (inactive).

On to `COc1ccc(Nc2ncc(C(=O)N3CCN(c4ccccc4OC)CC3)c3ccccc23)cc1`, for which the inhibition is 48.4% (active).

On to `COc1ccc(-n2nc(C(=O)NCC(=O)N3CCN(c4ccccc4OC)CC3)c3ccccc3c2=O)c(OC)c1`, for which the inhibition was 6.66% (inactive).

With `CN(CC(=O)Nc1cccc2c1CCCC2)S(=O)(=O)c1ccc(Cl)cc1`, the inhibition was 7.5% (inactive).

Take `NC(=O)CN1CCCC1c1ccc2c(c1)OCCO2` (centres undefined): the inhibition was 0.21% (inactive).

As for `CC[C@]12c3[nH]c4ccc(Cl)cc4c3CCN1C(=O)[C@@H](CC(=O)NCCCOC)C[C@@H]2C(=O)N1CCN(C(=O)c2ccco2)CC1`, the inhibition is 3.68% (inactive).

Turning to `Cc1cccc(N)c1SC1CCCCC1O` (centres undefined), the inhibition was 6.45% (inactive).

With `CCOc1ccc(/C=N/NC(=O)C(C)Sc2ccccn2)cc1OCC` (centres undefined), the inhibition was -5.74% (inactive).

As to `CCNC(=O)CN(c1ccc(C)cc1)S(=O)(=O)c1ccc(SC)cc1`, the inhibition is -3.17% (inactive).

Consider `Cc1nc2ccc(S(=O)(=O)NCC(=O)O)cc2s1`, for which the inhibition is 7.99% (inactive).

For the molecule `CC(=O)Nc1cc(-c2ccc(N3CCN(C)CC3)cc2)cn2c(-c3ccc(F)cc3)cnc12`, the inhibition is 42.2% (active).

As to `CCCCCN(C(=O)NC(=O)Nc1ccccc1C)S(C)(=O)=O`, the inhibition is -3.04% (inactive).

Consider `CC1=C(C(=O)OCC2CCCCC2)C(c2ccc(F)cc2)NC(=O)N1` (centres undefined), for which the inhibition is 10.3% (inactive).

Consider `Cc1ccc(O)c(/C=N/NC(=O)COc2ccc3c(C)cc(=O)oc3c2)c1`, for which the inhibition is 17% (inactive).

Take `Cc1ccnc(NC(=O)C(C)N2C(=O)c3ccccc3C2=O)c1` (centres undefined): the inhibition was 9.23% (inactive).

Take `CC(C)c1ccc2oc(=O)cc(CN3CCN(Cc4ccccc4)CC3)c2c1`: the inhibition is 8.04% (inactive).

Take `CN(C)c1ccnc2sc(C(=O)c3ccccc3)c(N)c12`: the inhibition was 42.8% (active).

For the molecule `COc1ccc(C2C(C#N)=C(N)N(c3ncn[nH]3)C3=C2C(=O)CCC3)cc1` (centres undefined), the inhibition is -6.24% (inactive).

These data come from PubChem BioAssay AID651699 (Sanford-Burnham Center for Chemical Genomics, 2012).
